Reference: PubChem BioAssay (EPA / NIEHS)
Records with an inconclusive call do not appear. Calls of active or inactive are those of the source. How the source made its calls, unless noted: active means hit-call score of the fitted dose curve at least 0.9, where 1 is the maximum; inactive means score below 0.9.

Each molecule was assayed against Nuclear receptor subfamily 4 group A member 2 (Homo sapiens) (UniProt P43354) (assay: ATG_NURR1_TRANS: Attagene TRANS-FACTORIAL HepG2 Assay for human Nuclear Receptor Related Protein 1 (NURR1) (AID 2282985; active means hit-call score of the fitted dose curve at least 0.9, where 1 is the maximum)). Settings: HepG2 Attagene TRANS reporter, mRNA readout.
In short: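 HepG2 cells transiently transfected with NURR1-Gal4 chimera and GAL4-UAS reporter units; after 24 hr compound exposure, reporter mRNA quantified by RT-PCR and capillary electrophoresis; gain of signal fitted against DMSO.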

Chain of Nuclear receptor subfamily 4 group A member 2 (Homo sapiens) (P43354 whole entry, looked up, the tested form may be a part): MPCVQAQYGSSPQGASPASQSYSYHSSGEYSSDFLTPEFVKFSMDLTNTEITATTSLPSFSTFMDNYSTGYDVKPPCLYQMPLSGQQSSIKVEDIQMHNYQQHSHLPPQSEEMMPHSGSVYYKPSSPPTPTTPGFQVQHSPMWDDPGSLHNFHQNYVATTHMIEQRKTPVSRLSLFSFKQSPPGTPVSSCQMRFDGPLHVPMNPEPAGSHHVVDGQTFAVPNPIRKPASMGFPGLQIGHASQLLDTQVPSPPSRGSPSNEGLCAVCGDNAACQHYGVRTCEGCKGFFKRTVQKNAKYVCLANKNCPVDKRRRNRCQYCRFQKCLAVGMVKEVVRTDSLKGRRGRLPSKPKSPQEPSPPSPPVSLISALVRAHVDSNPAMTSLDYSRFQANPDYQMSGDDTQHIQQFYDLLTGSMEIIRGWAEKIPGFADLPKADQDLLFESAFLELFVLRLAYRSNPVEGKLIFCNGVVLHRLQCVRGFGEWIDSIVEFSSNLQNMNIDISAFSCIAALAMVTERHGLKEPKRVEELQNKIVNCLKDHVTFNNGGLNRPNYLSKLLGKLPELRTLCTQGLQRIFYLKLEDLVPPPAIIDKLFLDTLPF

AC50, active:
O=C1CCCCCCCCCCCCCC1 25.7 µM
CCCCCC[C@@H](O)C/C=C\CCCCCCCC(=O)O 108 µM

outcome, inactive:
CCCC(=O)OC/C=C(\C)CCC=C(C)C
CCCCCCC(O)CCCCCCCCCCC(=O)OC (stereo not given)
COC(=O)c1ccccc1
O=C(O)/C=C/C(=O)O
C/C=C(\C)C(=O)OCC/C=C\CC
CC/C=C\CC/C=C/C(OCC)OCC
CN1CCCC1
CCO[Si](CCCN)(OCC)OCC
CCCCCCC1CCC(=O)O1 (stereo not given)
CCC(=O)OCc1ccc(OC)cc1
C=C1CC[C@H]2C[C@@H]1C2(C)C
Cc1cc(-n2nc3ccc(Cl)cc3n2)c(O)c(C(C)(C)C)c1
O=C(OCc1ccccc1)c1ccccc1
CCCCCCC1CCCC(=O)O1 (stereo not given)
NC(=O)c1ccc(N)cc1
CC(=O)Nc1c(I)c(NC(C)=O)c(I)c(C(=O)O)c1I
CC(C)=CCOC(=O)c1ccccc1
CC(C)(C)NC(=O)[C@@H]1CN(Cc2cccnc2)CCN1C[C@@H](O)C[C@@H](Cc1ccccc1)C(=O)N[C@H]1c2ccccc2C[C@H]1O
Oc1cccc2ccccc12
CN(C)c1ccc(C(c2ccccc2)c2ccc(N(C)C)cc2)cc1

Each molecule was assayed against Transcriptional activator Myb (Homo sapiens) (UniProt P10242) (assay: ATG_Myb_CIS: Attagene CIS-FACTORIAL HepG2 Assay for human Myeloblastosis (Myb) Proto-Oncogene Transcription Factor (AID 2282986)). Settings: HepG2 Attagene CIS-FACTORIAL Myb reporter transcription; actives raise or lower the signal.
In short: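 Transiently transfected HepG2 cells carrying a multiplexed cis-promoter reporter set report endogenous Myb activity after 24 h compound exposure. Reporter mRNA is read by RT-PCR with capillary electrophoresis of fluorescent products, fitted bidirectionally against DMSO.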

Chain of Transcriptional activator Myb (Homo sapiens) (P10242 whole entry, looked up): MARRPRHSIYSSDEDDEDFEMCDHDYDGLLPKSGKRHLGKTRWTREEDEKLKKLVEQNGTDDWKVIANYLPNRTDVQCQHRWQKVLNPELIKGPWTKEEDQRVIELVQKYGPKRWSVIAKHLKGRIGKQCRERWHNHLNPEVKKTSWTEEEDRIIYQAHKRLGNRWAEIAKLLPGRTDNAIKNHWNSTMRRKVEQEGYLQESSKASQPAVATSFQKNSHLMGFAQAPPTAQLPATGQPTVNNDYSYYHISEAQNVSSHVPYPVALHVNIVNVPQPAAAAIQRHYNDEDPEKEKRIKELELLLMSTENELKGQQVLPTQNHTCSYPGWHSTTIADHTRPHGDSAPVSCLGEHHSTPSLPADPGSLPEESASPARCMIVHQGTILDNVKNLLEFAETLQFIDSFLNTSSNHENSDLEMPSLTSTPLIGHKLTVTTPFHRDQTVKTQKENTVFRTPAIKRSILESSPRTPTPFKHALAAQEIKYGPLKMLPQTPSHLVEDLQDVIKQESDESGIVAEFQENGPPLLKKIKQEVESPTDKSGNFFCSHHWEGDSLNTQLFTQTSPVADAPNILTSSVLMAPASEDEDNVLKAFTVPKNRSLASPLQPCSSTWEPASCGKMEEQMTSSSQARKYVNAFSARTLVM

outcome, inactive:
CNC(=C[N+](=O)[O-])NCCSCc1csc(CN(C)C)n1
O=C1CCCCCCCCCCCCCC1
CCCC(=O)OC/C=C(\C)CCC=C(C)C
CCCCCCC(O)CCCCCCCCCCC(=O)OC (stereo not given)
COC(=O)c1ccccc1
O=C(O)/C=C/C(=O)O
O=S(=O)(O)c1cccc2ccccc12
C/C=C(\C)C(=O)OCC/C=C\CC
CC/C=C\CC/C=C/C(OCC)OCC
C=CCOCC(CC)(CO)COCC=C
CN1CCCC1
CCO[Si](CCCN)(OCC)OCC
CCCCCCC1CCC(=O)O1 (stereo not given)
O=[N+]([O-])c1ccccc1C(F)(F)F
CCC(=O)OCc1ccc(OC)cc1
CCc1cc(C(N)=S)ccn1
CCC(C)=NO
COc1cccc(OC)c1C(=O)O
C=C1CC[C@H]2C[C@@H]1C2(C)C
CCCCCC1CCCC(=O)O1 (stereo not given)
COC(=O)[C@]1(C)CCC[C@@]2(C)[C@H]1CC=C1C=C(C(C)C)CC[C@@H]12
Cc1cc2nc3c(=O)[nH]c(=O)nc-3n(C[C@H](O)[C@H](O)[C@H](O)CO)c2cc1C
Cc1cc(-n2nc3ccc(Cl)cc3n2)c(O)c(C(C)(C)C)c1
O=C(OCc1ccccc1)c1ccccc1
CCCCCCC1CCCC(=O)O1 (stereo not given)
c1ccc(CNc2ncnc3nc[nH]c23)cc1
NC(=O)c1ccc(N)cc1
CC(=O)Nc1c(I)c(NC(C)=O)c(I)c(C(=O)O)c1I
CC(C)=CCOC(=O)c1ccccc1
CC(C)(C)NC(=O)[C@@H]1CN(Cc2cccnc2)CCN1C[C@@H](O)C[C@@H](Cc1ccccc1)C(=O)N[C@H]1c2ccccc2C[C@H]1O
Oc1cccc2ccccc12
C=CN1CCCCCC1=O
Oc1ccc(Oc2ccccc2)cc1
CC(=O)CCc1ccccc1
CNC[C@H](O)[C@@H](O)[C@H](O)[C@H](O)CO
CN(C)c1ccc(C(c2ccccc2)c2ccc(N(C)C)cc2)cc1
c1ccc2c(c1)Oc1ccccc1S2
CC[N+](CC)(CC(=O)Nc1c(C)cccc1C)Cc1ccccc1 (tested in a mixture with another compound)

AC50, active:
CCCCCC[C@@H](O)C/C=C\CCCCCCCC(=O)O 123 µM

These molecules were tested against Nuclear respiratory factor 1 (Homo sapiens) (UniProt Q16656) (assay: ATG_NRF1_CIS: Attagene CIS-FACTORIAL HepG2 Assay for human Nuclear Respiratory Factor 1 (NRF1) Orphan Gene (AID 2282987)). Settings: HepG2 NRF1 cis-element reporter, Attagene multiplex; actives raise or lower the signal.
In short: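 HepG2 cells transiently transfected with multiple cis-regulated reporter units, exposed 24 h. Reporter mRNAs measured by RT-PCR, fluorescent labelling, HpaI digestion and capillary electrophoresis; bidirectional fitting against DMSO.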

Chain of Nuclear respiratory factor 1 (Homo sapiens) (Q16656 whole entry, looked up): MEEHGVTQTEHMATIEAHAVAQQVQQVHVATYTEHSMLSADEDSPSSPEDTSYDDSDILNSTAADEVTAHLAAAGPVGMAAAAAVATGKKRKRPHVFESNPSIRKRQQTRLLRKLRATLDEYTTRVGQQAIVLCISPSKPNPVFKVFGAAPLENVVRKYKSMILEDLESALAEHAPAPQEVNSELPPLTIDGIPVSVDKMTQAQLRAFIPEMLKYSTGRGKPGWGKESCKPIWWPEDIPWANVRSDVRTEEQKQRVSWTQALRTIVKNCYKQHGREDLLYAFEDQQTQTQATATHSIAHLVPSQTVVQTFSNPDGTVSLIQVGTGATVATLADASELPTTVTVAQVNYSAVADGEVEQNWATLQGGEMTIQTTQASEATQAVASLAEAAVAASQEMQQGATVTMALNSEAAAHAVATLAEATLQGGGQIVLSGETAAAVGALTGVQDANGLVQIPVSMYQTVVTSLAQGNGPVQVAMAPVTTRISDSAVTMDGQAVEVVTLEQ

outcome, inactive:
CNC(=C[N+](=O)[O-])NCCSCc1csc(CN(C)C)n1
O=C1CCCCCCCCCCCCCC1
CCCC(=O)OC/C=C(\C)CCC=C(C)C
CCCCCCC(O)CCCCCCCCCCC(=O)OC (stereo not given)
COC(=O)c1ccccc1
O=C(O)/C=C/C(=O)O
O=S(=O)(O)c1cccc2ccccc12
C/C=C(\C)C(=O)OCC/C=C\CC
CC/C=C\CC/C=C/C(OCC)OCC
C=CCOCC(CC)(CO)COCC=C
CN1CCCC1
CCO[Si](CCCN)(OCC)OCC
CCCCCCC1CCC(=O)O1 (stereo not given)
O=[N+]([O-])c1ccccc1C(F)(F)F
CCC(=O)OCc1ccc(OC)cc1
CCc1cc(C(N)=S)ccn1
CCC(C)=NO
COc1cccc(OC)c1C(=O)O
C=C1CC[C@H]2C[C@@H]1C2(C)C
CCCCCC1CCCC(=O)O1 (stereo not given)
COC(=O)[C@]1(C)CCC[C@@]2(C)[C@H]1CC=C1C=C(C(C)C)CC[C@@H]12
Cc1cc2nc3c(=O)[nH]c(=O)nc-3n(C[C@H](O)[C@H](O)[C@H](O)CO)c2cc1C
Cc1cc(-n2nc3ccc(Cl)cc3n2)c(O)c(C(C)(C)C)c1
O=C(OCc1ccccc1)c1ccccc1
CCCCCCC1CCCC(=O)O1 (stereo not given)
c1ccc(CNc2ncnc3nc[nH]c23)cc1
NC(=O)c1ccc(N)cc1
CC(=O)Nc1c(I)c(NC(C)=O)c(I)c(C(=O)O)c1I
CC(C)=CCOC(=O)c1ccccc1
CC(C)(C)NC(=O)[C@@H]1CN(Cc2cccnc2)CCN1C[C@@H](O)C[C@@H](Cc1ccccc1)C(=O)N[C@H]1c2ccccc2C[C@H]1O
Oc1cccc2ccccc12
C=CN1CCCCCC1=O
Oc1ccc(Oc2ccccc2)cc1
CC(=O)CCc1ccccc1
CNC[C@H](O)[C@@H](O)[C@H](O)[C@H](O)CO
CN(C)c1ccc(C(c2ccccc2)c2ccc(N(C)C)cc2)cc1
c1ccc2c(c1)Oc1ccccc1S2
CC[N+](CC)(CC(=O)Nc1c(C)cccc1C)Cc1ccccc1 (tested in a mixture with another compound)

AC50, active:
CCCCCC[C@@H](O)C/C=C\CCCCCCCC(=O)O 139 µM
